Data from PubChem BioAssay (NCI).
This is part of a sample that, as a whole, favours compounds with a hit. Of some 83,000 tested, about 20% had one in any assay.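 A percent growth of 40 corresponds to 60% growth inhibition; 0 means no net growth; -100 means all cells died. Active threshold: below 10.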 A number with no mark means an inactive call. Active and inactive are the calls of the source.

What was measured:
Assay in all cases: NCI-60 one-dose screen, 48 h (100 = growth as untreated, 0 = no growth, -100 = all killed)
Conditions in all cases: 10 µM unless noted
T-47D breast = test system: T-47D breast
BT-549 breast = test system: BT-549 breast
MDA-MB-435 melanoma = test system: MDA-MB-435 melanoma
SW-620 colon = test system: SW-620 colon
MCF7 breast = test system: MCF7 breast
HCT-116 colon = test system: HCT-116 colon
HCC-2998 colon = test system: HCC-2998 colon
KM12 colon = test system: KM12 colon

SMILES	growth (T-47D breast)	growth (BT-549 breast)	growth (MDA-MB-435 melanoma)	growth (SW-620 colon)	growth (MCF7 breast)	growth (HCT-116 colon)	growth (HCC-2998 colon)	growth (KM12 colon)
CN1CCN(Cc2ccc(NC(=O)c3cncc(C#Cc4cnc5ccc(N6CCOCC6)nn45)c3)cc2C(F)(F)F)CC1	-5.39% (active)	-71.7% (active)	-65% (active)	-19.2% (active)	-69% (active)	-76.2% (active)	-33.2% (active)	-46.2% (active)
Nn1c(=O)n(-c2cccc(C(F)(F)F)c2)c(=O)c2cc(-c3ccc(F)cc3F)ccc21	-13.8% (active)	-6.33% (active)	3.27% (active)	17%	1.3% (active)	3.16% (active)	12.5%	8.93% (active)
O=C(CSc1nc2ccccc2c(=O)n1-c1ccc(Cl)c(Cl)c1)Nc1ccc(S(=O)(=O)Nc2ccc(Cl)nn2)cc1	85.9%	94.4%	97.8%	89.7%	95.6%	92%	95.1%	102%
CN1CCN(c2ccc(C(=O)/C=C/c3cc(F)cc(C(F)(F)F)c3)cc2)CC1	51.9%	71.2%	24%	20%	8.55% (active)	22.8%	86.6%	35.5%
CC(Nc1c(C#N)cnc2ccc(-c3cncc(-c4n[nH]c(=O)o4)c3)cc12)c1ccccc1 (stereo not drawn)	13.1%	-20.1% (active)	24%	18.7%	8.39% (active)	0.0701% (active)	25.8%	17.1%
COc1ccc(C2CC(c3cccc(OCCCCOc4cccc(C5=NN(C(C)=O)C(c6ccc(OC)cc6)C5)c4)c3)=NN2C(C)=O)cc1 (stereo not drawn)	40.1%	69.8%	60.3%	87.1%	39.9%	47.3%	83.1%	70.5%
CC(=O)/C(N=Nc1ccc2oc(=O)ccc2c1)=C(\C)O	8.7% (active)	33.2%	33.2%	17.6%	25.8%	12.1%	35.7%	19%
CCc1cccc2c3c(sc12)C(c1ccc(F)cc1)C(C#N)=C(/N=C/c1ccc(Cl)cc1)O3 (stereo not drawn)	30.7%	2.79% (active)	-5.71% (active)	37.6%	14%	11.4%	10.3%	16.1%
N#C/C(=N\Nc1ccc(F)cc1)C(=O)Nc1cc(-c2ccccc2)nn1-c1ccccc1	-5.1% (active)	7.63% (active)	6.98% (active)	17.5%	0.117% (active)	7.78% (active)	19.5%	9.32% (active)
CN1CCN(c2ccc(Nc3nc(NCCCNS(=O)(=O)c4cccc(F)c4)c4sccc4n3)cc2)CC1	22.8%	42.7%	14.1%	46.5%	25.7%	11.1%	37.9%	54%
CCCCOc1ccc(S(=O)(=O)N2CCN(c3nc(C)cc(N4CCOCC4)n3)CC2)cc1	55.9%	-6.76% (active)	6.06% (active)	28.9%	76.9%	-1.17% (active)	33%	4.03% (active)
c1ccc(-c2cn3c(-c4c[nH]c5ccccc45)csc3n2)cc1	31.9%	41.4%	74.7%	72.1%	40.3%	64.5%	71.3%	44.7%
CC(C)(O)c1cncc(-c2ccc3ncc(C#N)c(N4CCc5cc(F)c(Cl)cc54)c3c2)c1	2.88% (active)	2.34% (active)	17.9%	26.6%	8.93% (active)	24.8%	18.7%	34.3%
O=C(/C=C/c1ccccc1Cl)Nc1ncc(Cc2cc(Cl)ccc2Cl)s1	29.9%	32.5%	-26.6% (active)	14.3%	16.6%	17.3%	57.8%	22.1%
CN1CCN(c2ccc(Nc3nc(NCCNC(=O)c4ccccc4)c4sccc4n3)cc2)CC1	18.1%	58.8%	59.3%	49.1%	25.7%	0.236% (active)	84%	59.6%
CC1(C)C=Cc2cc(/C(N)=N/C(N)=N/c3nc4ccccc4s3)ccc2O1	77.6%	86.1%	99.3%	102%	67.2%	59.2%	109%	61.5%

SMILES	growth (T-47D breast)	growth (BT-549 breast)	growth (MDA-MB-435 melanoma)	growth (SW-620 colon)	growth (MCF7 breast)	growth (HCT-116 colon)	growth (HCC-2998 colon)	growth (KM12 colon)
C[C@]12CC[C@H]3[C@@H](CC=C4C[C@@H](O)CC[C@@]43C)[C@@H]1CC[C@@H]2[C@](C)(O)CCc1cccnc1	36.3%	47.7%	64%	83.1%	35.2%	51.9%	86.7%	70.2%
CCc1cc(OC(=O)N2CCC(N3CCCCC3)CC2)ccc1Nc1cc(-c2ccc(-n3cccn3)cc2)[nH]n1	97.2%	87.6%	37.3%	-38.3% (active)	6.81% (active)	-64.1% (active)	83.8%	70.1%
Cc1cc2nc(C(Cl)Cl)nc(-c3ccc(S(=O)(=O)N(C)C)cc3)n2n1	69.8%	38.5%	47%	18.2%	62.1%	18.2%	47.6%	39.1%
O=C(Nc1ccc(N=Cc2c(O)[nH]c3ccccc23)cc1)Nc1ccc(S(=O)(=O)Nc2ncccn2)cc1	92.2%	103%	101%	103%	85%	92.7%	109%	50.9%
CCNCCOc1ccc(/C(=C(/CC)c2ccc(Cl)cc2)c2ccc(OCCCN(C)C)cc2)cc1	-60.2% (active)	-91.7% (active)	-74.2% (active)	-62.1% (active)	-82.5% (active)	-72.4% (active)	-84.2% (active)	-85.3% (active)
Cc1ccc([C@H]2c3[nH]c4ccccc4c3C[C@H]3C(=O)N(CCCCCCC(=O)NO)CC(=O)N23)s1	37.3%	90.9%	45.2%	51.9%	32.8%	23.7%	82.4%	74.3%
Cc1ccc(N2CCN(C3=C(Cl)C(=O)c4ncccc4C3=O)CC2)cc1	-56.1% (active)	103%	-81.2% (active)	-79.7% (active)	-62% (active)	-78.1% (active)	104%	80%
C/C(=N\NC(=O)Nc1ccccc1)c1nnn(-c2ccc([N+](=O)[O-])cc2)c1C	98.2%	111%	104%	104%	97.9%	99.5%	106%	101%
Cc1ccc2c(n1)C(=O)C(Cl)=C(Nc1ccc(C(=O)OC(C)(C)C)cc1)C2=O	-8.23% [9.25 µM] (active)	84% [9.25 µM]	87.6% [9.25 µM]	-42% [9.25 µM] (active)	11.3% [9.25 µM]	-70.5% [9.25 µM] (active)	103% [9.25 µM]	105% [9.25 µM]
O=C(CCCCCCNC(=O)C(O)(O)C(F)(F)F)Nc1ccc(-c2ccccc2)cc1	11.5%	14.8%	7.66% (active)	2.53% (active)	9.59% (active)	4.14% (active)	-0.948% (active)	8.38% (active)
CC(C)(C)c1cc(NC(=O)Nc2ccc(-c3cn4c5c(sc4n3)CCc3c[nH]cc3-5)cc2)no1	18.5%	18.7%	26%	17.8%	-6.97% (active)	23.2%	24%	6.68% (active)
CCCN1C=C/C(=C\C(=O)n2ccc3ccccc32)c2ccccc21	46.6%	103%	93%	86.6%	64.5%	69%	104%	84.8%
Cc1ccc2c(n1)C(=O)C(Cl)=C(Nc1cccc(C)c1C)C2=O	-56.7% (active)	44%	-86.5% (active)	-9.92% (active)	-59.3% (active)	-42.9% (active)	51.6%	26.1%
C#C[C@]1(O)CC[C@H]2[C@@H]3CC=C4c5sc(N6CCN(C)CC6)nc5CC[C@]4(C)[C@H]3CC[C@@]21C	85.7%	16.9%	1.24% (active)	19.6%	24.2%	-41% (active)	81.2%	21.1%
COc1ccc(-c2cc(-c3ccc(N(C)C)cc3)n3c(n2)nc2ccccc23)cc1	2.27% (active)	40.1%	74.3%	76.9%	40.7%	15.8%	84.2%	62.3%
